Test results published in PubChem BioAssay.
Several values for one entry are separate records, joined by “and”; a condition that tells them apart may be missing. Equal entries are not always repeated. Records with an inconclusive call do not appear. Activity calls are given as the source filed them.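 The calls were made as follows, unless noted: active = compounds whose cell count with miR-34 switched on is under 0.7 times the count with it off; inactive = the rest.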

How the values were obtained:
[1] = EMT-state selective cytotoxicity in co-culture – imaging, PC-3E GFP, TEM4-18 mCherry, primary screen (AID 1345086;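 active = compounds killing one labelled cell type while sparing the other, by normalised counts and ratio limits, not self-fluorescent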;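 as to all read-outs here: cells exposed to compound for 72 h before imaging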;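 as to red/green cell ratio (normalised): normalised mesenchymal count divided by normalised epithelial count so high means epithelial killing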); conditions: PC-3E GFP / TEM4-18 mCherry co-culture, imaging cell counts, at 1 µM; for red/green cell ratio (normalised): actives lie on both sides, counts scaled to control wells, 1 = unselective
[2] = viability loss in pontine glioma line – cell-based, SU-DIPG-XVII, MIPE5.0, CellTiter-Glo, qHTS, dose response (AID 1347060; cut-off not given, nearly all actives have AC50 up to about 26 µM;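 as to AC50: cells exposed to compound for 48 hours before viability readout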); conditions: CellTiter-Glo ATP luminescence
[3] = viability loss in pontine glioma line – cell-based, SU-DIPG-XIII, MIPE4.0, CellTiter-Glo, qHTS, dose response (AID 1347061; cut-off not given, nearly all actives have AC50 up to about 37 µM;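 also: cells exposed to compound for 48 hours before readout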); conditions: CellTiter-Glo ATP luminescence
[4] = viability loss in pontine glioma line – cell-based, JHH-DIPG-1, MIPE4.0, CellTiter-Glo, qHTS, dose response (AID 1347062; cut-off not given, nearly all actives have AC50 up to about 27 µM;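 as to AC50: cells exposed to compound for two days before readout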); conditions: JHH-DIPG-1 viability, CellTiter-Glo ATP luminescence
[5] = viability loss in pontine glioma line – cell-based, SU-DIPG-IV, MIPE4.0, CellTiter-Glo, qHTS, dose response (AID 1347063; cut-off not given, nearly all actives have AC50 up to about 30 µM;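 also: compound exposure lasted 48 hours before the viability readout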); conditions: CellTiter-Glo ATP luminescence
[6] = viability loss in pontine glioma line – cell-based, SU-DIPG-XIII, MIPE5.0, CellTiter-Glo, qHTS, dose response (AID 1347064; cut-off not given, nearly all actives have AC50 up to about 23 µM); conditions: CellTiter-Glo ATP luminescence
[7] = viability loss in pontine glioma line – cell-based, SU-DIPG-XXV, MIPE5.0, CellTiter-Glo, qHTS, dose response (AID 1347065; cut-off not given, nearly all actives have AC50 up to about 26 µM;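 also: cells exposed to compound for 48 hours before ATP readout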); conditions: CellTiter-Glo ATP luminescence
[8] = JHH-DIPG-1 glioma cell viability, MIPE5.0 library, CellTiter-Glo luminescence, qHTS (AID 1347067; cut-off not given, nearly all actives have AC50 up to about 26 µM;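 also: cells exposed to compound for 48 hours before readout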); conditions: JHH-DIPG-1 glioma viability, CellTiter-Glo ATP luminescence
[9] = growth inhibition of DIPG cells – cell-based, MIPE5.0 library, qHTS (AID 1347068; cut-off not given, nearly all actives have IC50 up to about 30 µM); conditions: SU-DIPG-XXV viability
[10] = viability loss with induced miR-34 in A549 – imaging, A549 dox-inducible miR-34, nuclei and caspase counts, primary screen (AID 1347080); conditions: A549 miR-34 inducible, Hoechst nuclei count, 48 h
[11] = blockers of cellular phospholipid synthesis – cell-based, LOPAC library, screen 4, primary screen (AID 1347384; call rule not given here); conditions: animal cells, phospholipid biosynthesis inhibition screen; at 10 µM
[12] = growth inhibition of DIPG cells – cell-based, MIPE4.0 library, CellTiter-Glo luminescence, qHTS (AID 1347066; cut-off not given, nearly all actives have AC50 up to about 30 µM;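 also: cells exposed to compound for 48 hours before readout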); conditions: SU-DIPG-VI viability, CellTiter-Glo ATP luminescence
[13] = MELAS cybrid and Rieske KO viability enhancers – cell-based, MELAS cybrids, Rieske KO mouse fibroblasts, CellTiter-Glo, primary screen (AID 1508586;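 active = mean z-score across replicates of 1.96 or higher in either the MELAS or the Rieske mutant cell line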;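 also: z relative to plate mean and SD of compound and empty wells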); conditions: low glucose
[14] = measured here: epithelial PC-3E GFP cell survival
[15] = measured here: mesenchymal TEM4-18 mCherry cell survival
[16] = stronger effect = lower value, cell number ratio, induced over uninduced
[17] = measured here: relative caspase fold change +Dox/-Dox
[18] = measured here: total cells with miR-34 induction, stronger effect = lower value
[19] = measured here: total cells without miR-34 induction
[20] = MELAS cybrid survival, CellTiter-Glo 48 h, stronger effect = higher value
[21] = Rieske KO mouse fibroblast survival, CellTiter-Glo 72 h

O=NN(CCCl)C(=O)NCCCl
red/green cell ratio (normalised) [1]: 1.04 (inactive)
normalised cell number [1, 14]: 1.15
normalised cell number [1, 15]: 1.2
outcome [2]: inactive
outcome [3]: inactive
outcome [4]: inactive
outcome [5]: inactive
outcome [6]: inactive
outcome [7]: inactive
outcome [8]: inactive
outcome [9]: inactive
fold change [10, 16]: 0.948 (inactive) and 0.902 (inactive)
fold change [10, 17]: 1.47 and 4.57
cell count [10, 18]: 8130 and 9540
cell count [10, 19]: 8570 and 10600
outcome [11]: inactive

NNc1nncc2ccccc12
red/green cell ratio (normalised) [1]: 1.11 (inactive)
normalised cell number [1, 14]: 1.13
normalised cell number [1, 15]: 1.26
outcome [2]: inactive
outcome [3]: inactive
outcome [5]: inactive
outcome [7]: inactive
outcome [12]: inactive
outcome [8]: inactive
fold change [10, 16]: 1.01 (inactive) and 0.821 (inactive)
fold change [10, 17]: 1.23 and 1.05
cell count [10, 18]: 10000 and 10300
cell count [10, 19]: 9890 and 12600
outcome [11]: inactive

Oc1ccc(OCc2ccccc2)cc1
red/green cell ratio (normalised) [1]: 1.06 (inactive) and 1.09 (inactive) and 0.97 (inactive)
normalised cell number [1, 14]: 0.97 and 1.09 and 0.95
normalised cell number [1, 15]: 1.03 and 1.19 and 0.92
outcome [2]: inactive
outcome [3]: inactive
outcome [4]: inactive
outcome [5]: inactive
outcome [6]: inactive
outcome [7]: inactive
outcome [12]: inactive
outcome [8]: inactive
fold change [10, 16]: 0.78 (inactive) and 0.903 (inactive)
fold change [10, 17]: 1.95 and 0.958
cell count [10, 18]: 2470 and 5720
cell count [10, 19]: 3170 and 6340
z-score [13, 20]: -0.263 (inactive) and 1.74 (inactive)
z-score [13, 21]: 0.599 and -0.357

CC(=O)Oc1ccccc1C(=O)O
red/green cell ratio (normalised) [1]: 0.84 (inactive)
normalised cell number [1, 14]: 1.28
normalised cell number [1, 15]: 1.08
outcome [2]: inactive
outcome [4]: inactive
outcome [5]: inactive
outcome [7]: inactive
outcome [12]: inactive
outcome [8]: inactive
outcome [9]: inactive
outcome [11]: inactive
z-score [13, 20]: -0.282 (inactive) and -0.31 (inactive) and 0.455 (inactive)
z-score [13, 21]: 0.817 and -0.843 and -0.759

Nc1ccc(S(=O)(=O)Nc2ccnn2-c2ccccc2)cc1
red/green cell ratio (normalised) [1]: 0.85 (inactive)
normalised cell number [1, 14]: 1.05
normalised cell number [1, 15]: 0.9
outcome [3]: inactive
outcome [4]: inactive
outcome [5]: inactive
fold change [10, 16]: 0.969 (inactive) and 0.9 (inactive)
fold change [10, 17]: 1.76 and 1.07
cell count [10, 18]: 10100 and 7980
cell count [10, 19]: 10500 and 8860
outcome [11]: inactive
z-score [13, 20]: -0.791 (inactive)
z-score [13, 21]: -0.133

Cc1nnc(NS(=O)(=O)c2ccc(N)cc2)s1
red/green cell ratio (normalised) [1]: 1.39 (inactive)
normalised cell number [1, 14]: 0.96
normalised cell number [1, 15]: 1.33
AC50 [3]: 20.9 µM (active)
AC50 [4]: 1.32 µM (active)
outcome [6]: inactive
outcome [7]: inactive
outcome [8]: inactive
fold change [10, 16]: 0.854 (inactive) and 0.859 (inactive) and 0.853 (inactive)
fold change [10, 17]: 1.13 and 0.759 and 2.93
cell count [10, 18]: 8770 and 7900 and 10600
cell count [10, 19]: 10300 and 9200 and 12500
z-score [13, 20]: -0.255 (inactive) and -1.45 (inactive)
z-score [13, 21]: 0.469 and 0.621

CC(C)(Sc1cc(C(C)(C)C)c(O)c(C(C)(C)C)c1)Sc1cc(C(C)(C)C)c(O)c(C(C)(C)C)c1
red/green cell ratio (normalised) [1]: 1.01 (inactive)
normalised cell number [1, 14]: 1.14
normalised cell number [1, 15]: 1.16
outcome [3]: inactive
outcome [4]: inactive
outcome [5]: inactive
outcome [12]: inactive
outcome [9]: inactive
fold change [10, 16]: 0.81 (inactive) and 0.886 (inactive) and 0.877 (inactive)
fold change [10, 17]: 1.96 and 0.704 and 3.16
cell count [10, 18]: 8410 and 8070 and 11000
cell count [10, 19]: 10400 and 9110 and 12500
z-score [13, 20]: -0.245 (inactive) and 0.14 (inactive)
z-score [13, 21]: -0.773 and -0.118

CCn1cc(C(=O)O)c(=O)c2cc(F)c(N3CCNC(C)C3)c(F)c21 (stereo not given)
red/green cell ratio (normalised) [1]: 1.03 (inactive) and 0.91 (inactive)
normalised cell number [1, 14]: 1.03 and 1.1
normalised cell number [1, 15]: 1.07 and 1
outcome [4]: inactive
outcome [5]: inactive
outcome [6]: inactive
outcome [7]: inactive
outcome [12]: inactive
outcome [8]: inactive
outcome [9]: inactive
outcome [11]: inactive
z-score [13, 20]: -0.544 (inactive) and -0.435 (inactive)
z-score [13, 21]: 0.167 and 0.141

CCCCOc1ccc(CC(=O)NO)cc1
red/green cell ratio (normalised) [1]: 1.05 (inactive)
normalised cell number [1, 14]: 0.59
normalised cell number [1, 15]: 0.61
AC50 [3]: 23.5 µM (active)
AC50 [5]: 20.9 µM (active)
outcome [6]: inactive
outcome [7]: inactive
outcome [9]: inactive
fold change [10, 16]: 0.904 (inactive) and 0.891 (inactive)
fold change [10, 17]: 1.17 and 0.62
cell count [10, 18]: 7500 and 10000
cell count [10, 19]: 8290 and 11200
z-score [13, 20]: -0.309 (inactive) and 0.359 (inactive)
z-score [13, 21]: 0.677 and -0.599

COC(=O)Nc1nc2ccc(S(=O)c3ccccc3)cc2[nH]1 (stereo not given)
red/green cell ratio (normalised) [1]: 0.97 (inactive)
normalised cell number [1, 14]: 0.97
normalised cell number [1, 15]: 0.95
AC50 [2]: 18.6 µM (active)
outcome [12]: inactive
fold change [10, 16]: 1 (inactive) and 0.95 (inactive) and 1.02 (inactive)
fold change [10, 17]: 0.565 and 3.46 and 0.832
cell count [10, 18]: 5070 and 6690 and 5080
cell count [10, 19]: 5050 and 7040 and 4970
z-score [13, 20]: -0.274 (inactive) and -0.559 (inactive) and -0.178 (inactive)
z-score [13, 21]: 0.754 and 0.142 and 0.645

CCn1cc(C(=O)O)c(=O)c2cc(F)c(N3CCNCC3)nc21
red/green cell ratio (normalised) [1]: 1.34 (inactive)
normalised cell number [1, 14]: 0.89
normalised cell number [1, 15]: 1.2
outcome [3]: inactive
outcome [4]: inactive
outcome [5]: inactive
outcome [12]: inactive
fold change [10, 16]: 0.955 (inactive) and 0.936 (inactive) and 0.839 (inactive)
fold change [10, 17]: 0.759 and 2.37 and 1.38
cell count [10, 18]: 8750 and 11500 and 9060
cell count [10, 19]: 9160 and 12300 and 10800
z-score [13, 20]: -0.278 (inactive) and 0.526 (inactive) and -0.113 (inactive)
z-score [13, 21]: 0.647 and 0.794 and 0.23

Cc1cc2cc3c(C)cc(=O)oc3c(C)c2o1
red/green cell ratio (normalised) [1]: 0.99 (inactive)
normalised cell number [1, 14]: 1.05
normalised cell number [1, 15]: 1.04
outcome [2]: inactive
AC50 [5]: 20.9 µM (active)
outcome [6]: inactive
outcome [7]: inactive
outcome [12]: inactive
outcome [8]: inactive
outcome [9]: inactive
fold change [10, 16]: 0.952 (inactive) and 0.881 (inactive)
fold change [10, 17]: 1.2 and 2.5
cell count [10, 18]: 9030 and 10900
cell count [10, 19]: 9480 and 12400
z-score [13, 20]: -0.707 (inactive)
z-score [13, 21]: -0.528

Cn1c(=O)c2c(ncn2CC(O)CO)n(C)c1=O (stereo not given)
red/green cell ratio (normalised) [1]: 1.41 (inactive)
normalised cell number [1, 14]: 0.78
normalised cell number [1, 15]: 1.1
outcome [3]: inactive
outcome [4]: inactive
outcome [5]: inactive
outcome [6]: inactive
outcome [7]: inactive
outcome [12]: inactive
outcome [8]: inactive
outcome [9]: inactive
fold change [10, 16]: 0.891 (inactive) and 0.954 (inactive) and 0.903 (inactive)
fold change [10, 17]: 1.59 and 0.805 and 1.72
cell count [10, 18]: 9080 and 7480 and 11300
cell count [10, 19]: 10200 and 7830 and 12600
z-score [13, 20]: -0.421 (inactive) and 0.782 (inactive)
z-score [13, 21]: 0.428 and -0.0518

COC(=O)Nc1nc2ccc(Sc3ccccc3)cc2[nH]1
red/green cell ratio (normalised) [1]: 1.07 (inactive)
normalised cell number [1, 14]: 0.25
normalised cell number [1, 15]: 0.26
AC50 [2]: 0.934 µM (active)
AC50 [5]: 2.64 µM (active)
AC50 [7]: 0.742 µM (active)
outcome [12]: inactive
outcome [9]: inactive
z-score [13, 20]: 1.35 (inactive) and -2.36 (inactive) and -2.06 (inactive)
z-score [13, 21]: -0.0455 and -0.127 and 1.14
